26 molecules from PubChem BioAssay (EPA / NIEHS) can be followed below.

SMILES strings stand for the structures. The source made the active and inactive calls. How the source made its calls: active means hit-call score of the fitted dose curve at least 0.9, where 1 is the maximum; inactive means score below 0.9.

For experiment [1], the target named is Transcription factor E2F1 (Homo sapiens) (UniProt Q01094). The experiment in a line: ATG_E2F_CIS: Attagene CIS-FACTORIAL HepG2 Assay for human E2F Transcription Factor 1 (AID 2282935). Conditions: HepG2 Attagene cis-reporter, E2F reporter RNA transcripts; actives raise or lower the signal. The method, boiled down:
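Total RNA from 24 h-treated, reporter-transfected HepG2 cells undergoes DNase I treatment, oligo(dT) reverse transcription, PCR and 6-FAM primer extension before capillary electrophoresis.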

A short description of experiment [2]: ATG_E_Box_CIS: Attagene CIS-FACTORIAL HepG2 Assay for human Enhancer Box (E-box) (AID 2282936). Conditions: HepG2 E-box cis-reporter transcription, actives raise or lower the signal. The method, boiled down:
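DMSO served as negative control and baseline for bidirectional fitting. Human hepatoma HepG2 cells, transiently transfected with cis-reporter constructs, were dosed 24 h; reporter mRNA read by RT-PCR and capillary electrophoresis.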

Experiment [3] in a line: ATG_M_61_CIS: Attagene CIS-FACTORIAL HepG2 Assay for M61 Transcription Factor (Internal Marker) (AID 2282937). Conditions: HepG2 Attagene CIS-FACTORIAL M61 internal marker reporter; actives raise or lower the signal. The procedure, abridged: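 HepG2 cells transiently transfected with cis-element-driven multiple reporter transcription units, dosed for 24 h. Reporter mRNA measured by RT-PCR, 6-FAM primer-extension labelling, HpaI digestion and capillary electrophoresis; bidirectional fit versus DMSO baseline.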

A short description of experiment [4]: ATG_EGR_CIS: Attagene CIS-FACTORIAL HepG2 Assay for human Early Growth Response 1 (EGR1) (AID 2282938). The following applies: HepG2 Attagene CIS-FACTORIAL EGR reporter mRNA; actives raise or lower the signal. The procedure, abridged:
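HepG2 cells transiently transfected with cis-promoter-driven multiplexed reporter transcription units; reporter mRNA measured 24 h after compound dosing by RT-PCR, 6-FAM primer extension, HpaI digestion and capillary electrophoresis. Bidirectional fit versus DMSO baseline.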

The nature of experiment [5]: ATG_M_19_CIS: Attagene CIS-FACTORIAL HepG2 Assay for M19 Transcription Factor (Internal Marker) (AID 2282939). The following applies: HepG2 Attagene CIS-FACTORIAL M19 internal marker reporter; actives raise or lower the signal. The method, boiled down: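 Following a 24 h exposure, RNA from transfected HepG2 cells was reverse-transcribed, PCR-amplified with reporter-specific primers, end-labelled with 6-FAM and HpaI-digested before capillary separation. Values represent gain or loss versus DMSO.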

Experiment [6] can be described thus: ATG_ERE_CIS: Attagene CIS-FACTORIAL HepG2 Assay for Estrogen Response Element (ERE) (AID 2282940). The following applies: HepG2 ERE cis-reporter, Attagene RNA transcript; actives raise or lower the signal. The procedure, abridged: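 HepG2, transient cis-reporter units, 24 h exposure. RNA isolated, oligo(dT) RT, reporter-specific PCR, FAM extension, HpaI cut, CE detection. Gain/loss-of-signal vs DMSO.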

Experiment [7] can be described thus: ATG_Ets_CIS: Attagene CIS-FACTORIAL HepG2 Assay for human Erythroblast Transformation Specific (ETS) (AID 2282941). The following applies: HepG2 ETS cis-reporter transcription, actives raise or lower the signal. The procedure, abridged:
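Human HepG2 hepatoma cells were transiently transfected with promoter-driven reporter constructs and treated for 24 hours. Reporter transcripts were quantified by RT-PCR with fluorescent primer extension; bidirectional curve fitting used DMSO as reference.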

Experiment [8] has as its target Hepatocyte nuclear factor 3-beta (Homo sapiens) (UniProt Q9Y261). The experiment in a line: ATG_FoxA2_CIS: Attagene CIS-FACTORIAL HepG2 Assay for human Forkhead box A2 (FOXA2) (AID 2282942). The following applies: HepG2 cis-reporter transcription factor activity, 24 h; actives raise or lower the signal. The procedure, abridged: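 HepG2 cells transiently transfected with multiple cis-regulated reporter transcription units, dosed for 24 h. Reporter mRNA measured by RT-PCR, 6-FAM labelling, HpaI digestion and capillary electrophoresis; bidirectional fitting against DMSO baseline.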

The nature of experiment [9]: ATG_FoxO_CIS: Attagene CIS-FACTORIAL HepG2 Assay for human Forkhead box O (FoxO) (AID 2282943). The following applies: HepG2 Attagene cis-reporter, FoxO element, mRNA; actives raise or lower the signal. The procedure, abridged:
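Human hepatoma HepG2 cells carry transiently introduced reporter transcription units controlled by cis promoter elements. Chemical treatment lasted 24 h, and mRNA signal was compared with DMSO.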

The nature of experiment [10]: ATG_GATA_CIS: Attagene CIS-FACTORIAL HepG2 Assay for human GATA Binding Protein (AID 2282944). Conditions: HepG2 GATA cis-element reporter, Attagene multiplex mRNA; actives raise or lower the signal. The method, boiled down:
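DMSO serves as negative control and baseline for bidirectional fitting of reporter mRNA changes. HepG2 cells bearing transiently transfected cis-promoter reporters were exposed 24 h; transcripts detected via RT-PCR and capillary electrophoresis.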

Chain of Transcription factor E2F1 (Homo sapiens) (Q01094 whole entry, looked up): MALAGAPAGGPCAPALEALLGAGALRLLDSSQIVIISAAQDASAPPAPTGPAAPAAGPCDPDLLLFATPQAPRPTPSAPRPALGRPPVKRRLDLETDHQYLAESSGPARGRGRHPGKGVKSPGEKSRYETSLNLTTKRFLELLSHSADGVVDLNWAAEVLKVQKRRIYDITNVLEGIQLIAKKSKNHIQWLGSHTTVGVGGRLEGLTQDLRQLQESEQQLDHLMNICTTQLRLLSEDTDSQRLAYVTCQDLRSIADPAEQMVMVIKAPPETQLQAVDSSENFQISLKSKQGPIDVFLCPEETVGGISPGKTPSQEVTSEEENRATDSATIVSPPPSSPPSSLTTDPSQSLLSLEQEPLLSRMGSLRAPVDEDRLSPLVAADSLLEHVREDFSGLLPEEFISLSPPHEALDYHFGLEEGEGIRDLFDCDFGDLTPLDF
Chain of Hepatocyte nuclear factor 3-beta (Homo sapiens) (Q9Y261 whole entry, looked up): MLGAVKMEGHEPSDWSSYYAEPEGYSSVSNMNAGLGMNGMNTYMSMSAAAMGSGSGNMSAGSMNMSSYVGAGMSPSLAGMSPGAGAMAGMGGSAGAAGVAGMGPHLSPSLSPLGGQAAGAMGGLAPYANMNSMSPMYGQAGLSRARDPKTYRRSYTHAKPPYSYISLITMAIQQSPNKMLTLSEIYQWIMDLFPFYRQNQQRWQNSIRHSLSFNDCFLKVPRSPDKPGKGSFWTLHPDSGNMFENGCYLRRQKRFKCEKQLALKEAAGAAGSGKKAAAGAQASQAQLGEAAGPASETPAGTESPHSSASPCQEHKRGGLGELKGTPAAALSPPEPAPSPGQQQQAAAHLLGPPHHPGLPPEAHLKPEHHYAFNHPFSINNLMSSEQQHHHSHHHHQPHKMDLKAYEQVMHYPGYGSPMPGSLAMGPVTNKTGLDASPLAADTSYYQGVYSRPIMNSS

Turning to `CCO[Si](CCC#N)(OCC)OCC`, the call in experiment [1], in experiment [2], in [3], in experiment [4], in experiment [5] and in experiment [6] was inactive. The call in experiment [7], in experiment [8], in experiment [9] and in experiment [10] was inactive.

For `O=S1(=O)CC(Cl)(Cl)C(Cl)(Cl)C1`, the molecule was classed as inactive in [1], in experiment [3], in [5], in [6], in [7] and in experiment [8]. For the same molecule, the result in experiment [9] and in experiment [10] was inactive. Further, the AC50 in experiment [2] was 2.8 µM (active); in [4], 6.17 µM (active).

With `O=C(O)CS`, the molecule was classed as inactive in experiment [1], in [2], in [3], in experiment [4], in experiment [5] and in [6]. For the same molecule, the molecule was classed as inactive in [7], in experiment [8], in [9] and in experiment [10].

In the case of `C1COCO1`, the result in experiment [1], in [2], in experiment [3], in experiment [4], in [5] and in [6] was inactive. For the same molecule, the molecule was classed as inactive in [7], in experiment [8], in experiment [9] and in experiment [10].

Consider `CC(=O)c1cccnc1`, for which the outcome in [1], in [2], in experiment [3], in experiment [4], in [5] and in [6] was inactive. Besides, the result in experiment [7], in [8], in [9] and in [10] was inactive.

On to `CCCCCCCCOC(C)=O`, for which the outcome in experiment [1], in [2], in [3], in experiment [4], in experiment [5] and in experiment [6] was inactive. The outcome in experiment [7], in experiment [8], in [9] and in [10] was inactive.

For `CCc1cccc(O)c1`, the molecule was called inactive in experiment [1], in [2], in experiment [3], in experiment [4], in experiment [5] and in [6]. Moreover, the call in experiment [7], in [8], in [9] and in experiment [10] was inactive.

As for `CC1(C)CC(=O)CC(C)(C)N1`, the result in experiment [1], in [2], in experiment [3], in experiment [4], in experiment [5] and in experiment [6] was inactive. For the same molecule, the outcome in experiment [7], in experiment [8], in experiment [9] and in experiment [10] was inactive.

With `CCCCC(CC)COCCO` (stereo not given), the molecule was classed as inactive in [1], in experiment [2], in experiment [3], in experiment [4], in [5] and in experiment [6]. The outcome in experiment [7], in experiment [8], in experiment [9] and in [10] was inactive.

As to `CCC(=O)OCC=Cc1ccccc1`, the outcome in [1], in [2], in experiment [3], in [4], in experiment [5] and in experiment [6] was inactive. The molecule was called inactive in experiment [7], in [8], in [9] and in [10].

For the molecule `Cc1cccc(O)c1`, the molecule was called inactive in experiment [1], in experiment [2], in experiment [3], in [4], in experiment [5] and in experiment [6]. The molecule was classed as inactive in [7], in experiment [8], in [9] and in [10].

For the molecule `CC(=O)CCC=C(C)CCC=C(C)C`, the molecule was called inactive in [1], in experiment [2], in experiment [3], in experiment [4], in [5] and in experiment [6]. Further, the molecule was classed as inactive in experiment [7], in experiment [8], in experiment [9] and in [10].

Regarding `CCCCCCCCOC(=O)c1ccc(O)cc1`, the call in experiment [1], in [2], in experiment [3], in experiment [4], in experiment [5] and in experiment [7] was inactive. Moreover, the outcome in experiment [8], in [9] and in [10] was inactive. The AC50 in [6] was 5.12 µM (active).

Consider `c1coc(CNc2ncnc3nc[nH]c23)c1`, for which the molecule was called inactive in experiment [1], in experiment [2], in experiment [3], in experiment [4], in experiment [5] and in experiment [6]. Besides, the molecule was classed as inactive in experiment [7], in [8], in experiment [9] and in [10].

On to `C=CC(C)CCCC(C)(C)O` (stereo not given), for which the molecule was called inactive in [1], in experiment [2], in experiment [3], in [4], in experiment [5] and in experiment [6]. Besides, the result in experiment [7], in experiment [8], in [9] and in experiment [10] was inactive.

As to `CC(=O)C1C(=O)C=C(C)OC1=O` (stereo not given), the molecule was classed as inactive in [1], in [2], in [3], in [4], in experiment [5] and in [6]. Also, the call in experiment [7], in [8], in experiment [9] and in experiment [10] was inactive.

`FC(F)(F)c1ccc(Cl)c(Cl)c1`: the result in experiment [1], in experiment [2], in experiment [3], in experiment [4], in experiment [5] and in [6] was inactive. The call in experiment [7], in [8], in experiment [9] and in experiment [10] was inactive.

For the molecule `NCCN1CCNCC1`, the molecule was called inactive in [1], in experiment [2], in experiment [3], in [4], in experiment [5] and in [7]. The result in experiment [8], in experiment [9] and in experiment [10] was inactive. Moreover, in experiment [6], the AC50 was 32.5 µM (active).

For `CCC(C)(CCCC(C)C)OC(C)=O` (stereo not given), the outcome in experiment [1], in experiment [2], in experiment [3], in experiment [4], in [5] and in experiment [6] was inactive. Also, the molecule was classed as inactive in experiment [7], in [8], in experiment [9] and in experiment [10].

As to `CC(CO)c1ccccc1` (stereo not given), the call in [1], in experiment [2], in [3], in [4], in [5] and in experiment [6] was inactive. Besides, the molecule was called inactive in experiment [7], in experiment [8], in [9] and in [10].

For the molecule `CC(C)CCOC(=O)CC(C)C`, the result in experiment [1], in experiment [2], in experiment [3], in experiment [4], in experiment [5] and in [6] was inactive. For the same molecule, the molecule was called inactive in experiment [7], in [8], in [9] and in experiment [10].

For `c1ccc(Sc2ccccc2)cc1`, the molecule was called inactive in experiment [1], in experiment [2], in [3], in [4], in [5] and in [7]. Moreover, the result in experiment [8], in [9] and in experiment [10] was inactive. In experiment [6], the AC50 is 63.5 µM (active).

As for `CN(C)C`, the outcome in [1], in experiment [2], in experiment [3], in [4], in [5] and in experiment [6] was inactive. The molecule was classed as inactive in experiment [7], in [8], in [9] and in experiment [10].

Take `CCCCC/C=C\C=C\C(=O)OCC`: the molecule was called inactive in experiment [1], in [2], in experiment [3], in experiment [5], in experiment [6] and in experiment [7]. In addition, the result in experiment [9] and in [10] was inactive. Moreover, the values for the AC50 in experiment [4] and in experiment [8] were 58.3 µM (active) and 71.5 µM (active), respectively.

For the molecule `Cc1ccc(C(C)(C)O)cc1`, the call in experiment [1], in experiment [2], in experiment [3], in [4], in experiment [5] and in experiment [6] was inactive. The outcome in experiment [7], in experiment [8], in experiment [9] and in experiment [10] was inactive.

For `Cc1ccccc1S`, the result in experiment [1], in experiment [2], in [3], in experiment [4], in [5] and in experiment [7] was inactive. For the same molecule, the molecule was classed as inactive in experiment [8] and in experiment [10]. Also, the AC50 is 20.5 µM (active) in [6] and 134 µM (active) in [9].
